# High-throughput results as filed in PubChem.
# This is a sample that favours compounds with a hit; in the whole collection about 10% have one here.
# MCF10A rerep: inducers of DNA re-replication in MCF 10A breast cells. Potency, µM (highest dose often 46.1 µM), actives largely listed as activators. 350,000 tested, 2.9% active. MCF 10A DNA re-replication, Hoechst nuclear intensity, 48 h; note: nearly all actives have a fitted effect of over 50% in size
# SW480 rereplic: inducers of DNA re-replication in SW480 colon cancer cells | SW480 DNA re-replication, Hoechst DNA content imaging, 48 h | Potency, µM (top dose mostly 46.1 µM), hits mostly activators | 340,000 tested, 1.8% active | AID 624297; note: nearly all actives have a fitted effect of over 55% in size
#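 Readout is total intensity of Hoechst-stained nuclei, excited at 405 nm and collected at 500-530 nm. Compound treatment lasted 48 hr at 37 C in 5% CO2 before staining.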
# RORgamma inh: inhibitors of mouse ROR gamma transcriptional activity | P51450 | Drosophila S2 Gal4-RORgamma UAS-luciferase reporter, 20 h | Potency, µM (highest dose often 53.6 µM), most hits filed as inhibitors | 310,000 tested, 5.4% active | AID 2551; note: nearly all actives have a fitted effect of over 60% in size
# Target sequence (P51450 whole entry, looked up, the tested form may be a part): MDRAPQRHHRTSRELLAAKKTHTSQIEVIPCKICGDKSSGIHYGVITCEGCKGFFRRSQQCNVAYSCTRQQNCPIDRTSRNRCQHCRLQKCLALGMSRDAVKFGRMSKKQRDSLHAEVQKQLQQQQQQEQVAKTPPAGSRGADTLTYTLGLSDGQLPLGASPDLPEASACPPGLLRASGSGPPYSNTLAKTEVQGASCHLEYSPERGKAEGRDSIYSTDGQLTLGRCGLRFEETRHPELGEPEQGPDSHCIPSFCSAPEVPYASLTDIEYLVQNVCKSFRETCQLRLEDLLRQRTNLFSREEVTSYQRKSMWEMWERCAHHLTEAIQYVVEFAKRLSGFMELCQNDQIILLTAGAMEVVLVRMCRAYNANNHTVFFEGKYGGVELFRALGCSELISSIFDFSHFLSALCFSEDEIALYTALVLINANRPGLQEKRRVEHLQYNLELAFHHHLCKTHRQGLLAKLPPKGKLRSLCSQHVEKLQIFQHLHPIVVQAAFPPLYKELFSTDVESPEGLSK
#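 Luciferase reporter read in Schneider cells carrying Gal4-RORγ (mouse) and UAS-Photinus luciferase; cells given compound 1 h before 700 uM copper sulfate induction, then incubated 20 h at ambient temperature.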
# KB-V1 MDR tox: KB-V1 MDR subline cytotoxicity; Potency, µM (series often up to 46.1 µM), hits mostly cytotoxic; 400,000 tested, 3.4% active; KB-V1 MDR cells viability, CellTiter-Glo, 72 h; note: nearly all actives have a fitted effect of over 60% in size
#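 Readout: CellTiter-Glo luminescence, 10 min after addition. Cells: KB-V1 MDR subline, 72 h at 37 degrees C with compound. Analysis: corrected, normalized data fitted to concentration-effect curves.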
# KB-3-1 tox: KB-3-1 parental cell cytotoxicity | AID 1347075 | KB-3-1 viability, CellTiter-Glo ATP luminescence, 72 h | 400,000 tested, 1.4% active | Potency, µM (highest dose often 46.1 µM), actives largely listed as cytotoxic; note: nearly all actives have a fitted effect of over 60% in size
#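 Screening of KB-3-1 cells (DMEM, 10% FBS, phenol-red free) ran from lowest to highest compound concentration; after 72 h at 37 °C viability was read luminescently and curves fitted.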
# Gal4-VP16 FLuc: inhibits Gal4-VP16 luciferase reporter, ROR gamma counter-screen | Drosophila S2 Gal4-VP16 UAS-luciferase, luminescence, 20 h | 310,000 tested, 3.5% active | Potency, µM (series often up to 53.6 µM), hits mostly inhibitors;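 note: Gal4-VP16 expression switched on by copper sulfate through the metallothionein promoter; nearly all actives have a fitted effect of over 50% in size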
# A number is an active result; – = inactive; ? = inconclusive; · = no result given; [ ] = remark or other dose. Calls come from the whole dose curve; as a rule, active = well fitted curve in the direction sought with a large enough effect; inconclusive = small, poorly fitted or top-dose-only effect, or another doubt; inactive = no such curve, though single readings can be large; an effect the other way counts as inactive or inconclusive.
SMILES,MCF10A rerep,SW480 rereplic,RORgamma inh,KB-V1 MDR tox,KB-3-1 tox,Gal4-VP16 FLuc
Oc1ccc(Nc2nc(NCC3CCCO3)c3ccccc3n2)cc1 (centres undefined),?,–,–,–,–,–
N#CCSc1ncccc1-c1nc2ccccc2[nH]1,–,–,–,–,–,–
COc1ccc(C=O)cc1COc1ccccc1F,–,?,–,?,–,–
CCCc1c(-c2cccc(Cl)c2)ncn1CCc1ccccc1OC,·,·,·,15µM,?,·
CCCCCCC(=O)N(O)C1CC(=O)N(c2ccc(C)cc2)C1=O (centres undefined),?,?,11µM,–,–,?
CCN1C(=O)c2ccccc2S(=O)c2ccc(C(=O)N3CCN(c4cccc(Cl)c4)CC3)cc21 (centres undefined),·,·,·,–,?,·
Cc1ccc(C(=O)CSc2nnc(-c3ccccc3)n2-c2ccccc2)cc1,·,·,·,?,–,·
O=C1NC[C@H](Cc2ccccc2)N(C[C@@H]2CCCN2C[C@H](Cc2ccc(O)cc2)N2C[C@H](Cc3ccccc3)N(CC3CCCCCC3)C(=O)C2=O)C1=O,·,·,·,–,–,·
Cc1cccc(COCC(Cc2ccccc2)N2CCN(C(=O)c3cc(Cl)cc(Cl)c3)CCC2=O)c1 (centres undefined),23µM,18µM,?,–,?,–
c1ccc(CN2CCN(c3ncnc4c3[nH]c3ccccc34)CC2)cc1,20.6µM,–,?,2.59µM,18.4µM,15.8µM
Cc1cc(C)n2nc(CNC(=O)c3ccc(Cl)cc3)nc2n1,·,·,·,–,–,·
COc1cc(NC(=O)c2ccc3c(c2)OCO3)c2ncccc2c1,?,–[9.22 µM],–,–,–,–
CCCCOC(=O)c1ccc(NC(=O)c2ccoc2C)cc1,?,–,–,10.3µM,–,–
Cc1nn(CC(=O)N2CCN(c3ccccc3)CC2)c(=O)c2cc3cc(F)ccc3n12,·,·,·,?,–,·
Cc1ccc(Cl)cc1N1CCN(C(=O)CSc2nnc3n2C(C)(C)Cc2ccccc2-3)CC1,13µM,–,–,11.6µM,?,?
COc1ccc(NC(=S)Nc2ccc(F)cc2)c(OC)c1,–,–,·,–,–,·
CCCC(C)Sc1nc2c([nH]1)c(=S)n(C)c(=O)n2C (centres undefined),–,?,·,8.2µM,?,·
Cc1nnc(NCc2ccccc2)c2c1nnn2Cc1ccccc1Cl,·,·,·,–,–,·
CN(C)c1ccc(N=Cc2ccnc3ccccc23)cc1,·,·,·,–,–,·
O=C(Cn1nc(-c2ccc(Cl)cc2)ccc1=O)NCc1ccccc1Cl,·,·,·,?,–,·
CCn1ncc(Br)c1C(=O)Nc1cc([N+](=O)[O-])ccc1C,–,–,–,16µM,?,–
Cc1nc(N)c(C#N)c(-c2ccccc2)c1C,–,–,–,–,–,–
CC1=NN(c2nc(-c3ccc(C)cc3)cs2)C(=O)C1N=Nc1ccccc1O (centres undefined),?,0.73µM,–,–,–,–
O=C(CN1C(=O)S/C(=C\c2ccccc2Cl)C1=O)NCCCn1ccnc1,–,–,–,–,–,–
Cc1nnc(N2C(=O)C(=O)/C(=C(/O)c3ccc4c(c3)OCCO4)C2c2ccc([N+](=O)[O-])cc2)s1 (centres undefined),·,·,–,·,·,–
SMILES,MCF10A rerep,SW480 rereplic,RORgamma inh,KB-V1 MDR tox,KB-3-1 tox,Gal4-VP16 FLuc
FC(F)(F)c1ccccc1NC(=S)N1CCN(c2ncccn2)CC1,–,–[9.22 µM],13µM,–,–,–
COc1ccc(CCn2c3c(c(=O)[nH]c2=O)C(NC(=O)c2ccccc2OC)(C(F)(F)F)C(=O)N3)cc1OC (centres undefined),·,·,·,?,–,·
COc1cc2c(cc1OC)CN(C(=O)CCC(=O)c1ccc(F)cc1)CC2,?,?,·,?,16µM,·
Cc1sc2ncnc(N3CCN(S(=O)(=O)c4ccc(Br)cc4)CC3)c2c1C,–,–,·,?,?,·
Cc1ccc([N+](=O)[O-])cc1NC(=S)NC(=O)c1cccnc1,–,–,13µM,–,–,–
OC(CNCc1ccc(-c2ccccc2)cc1)c1ccccc1 (centres undefined),18µM,18µM,–,?,?,–
O=C(N/N=C/c1ccc2c(c1)OCO2)c1cc(-c2ccncc2)nc2ccccc12,5.8µM,16µM,–,–,5.8µM,–
CCOC(=O)c1[nH]c(C=O)c(C(=O)OCC)c1C,12µM,5.8µM,–,?,–,–
COc1ccccc1NC(=S)NCCc1ccc(F)cc1,–,–,5.01µM,–,–,–[10 µM]
